Source: PubChem (National Center for Advancing Translational Sciences (NCATS))
miR-21 act: qHTS Assay for Modulators of miRNAs and/orActivators of miR-21; Potency, µM (highest dose often 38.3 µM), inactives show at the highest dose activity change, positive = activation, actives largely listed as activators; AID 2288, 2010; 340,000 tested, under 10 active; HeLa miR-21 FLuc reporter, luciferase, 48 h;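 further: % of control where 0% means no effect; miR-21 action dims this reporter so a rising signal means less miR-21 action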
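HeLa cells endogenously expressing miR-21, stably carrying CMV-driven firefly luciferase with a downstream miR-21 binding site, 2000 cells/well. Titrations up to approximately 40 uM, 48 hours; luciferase luminescence read.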
KDM4E inh: qHTS Assay for Inhibitors of Human Jumonji Domain Containing 2E (JMJD2E) | JMJD2E catalytic domain, FDH-coupled NADH fluorescence (FDH is formaldehyde dehydrogenase) | Potency, µM (series often up to 57.1 µM), inactives show at the top dose activity change, negative = inhibition, hits mostly inhibitors | actives 1.6% (n = 230,000) | AID 2147, 2009; active means well fitted inhibition curve with a large enough effect, not every such curve was filed as active; inconclusive means small, poorly fitted or top-dose-only effect, or another doubt; inactive means no such curve, though single readings can be large or run the other way;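 further: potency means the concentration at half of the fitted maximal effect; 0% = wells with enzyme and -100% = buffer wells without enzyme; nearly all actives have a fitted effect of over 50% in size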
LMNA splice mod: qHTS Assay for Modulators of Lamin A Splicing; HeLa LMNA splicing GFP/RFP minigene ratio, 48 h; Potency, µM (titrated, usually from 46.1 µM), without a hit: at the top dose ratio change, negative = inhibition, usual class: inhibitors; actives 0.01% (n = 200,000); AID 1487, 2009; active means well fitted inhibition curve with a large enough effect in the signal ratio, with a control signal flat, not every such curve was filed as active; inconclusive means small, poorly fitted or top-dose-only effect, or effect the other way, or a change in a side signal; the % refers to the signal ratio; further: potency means the concentration at half of the fitted maximal effect; on the % scale 0 is the no-effect control and ±100 the full control effect
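S3 HeLa stable clones carrying a lamin A-EGFP splicing minigene plus DsRed2 were seeded at 600 cells/well in Opti-MEM with 2% FBS, pin-dosed and incubated 48 h at 37°C. Acumen cytometry (488 nm) gave the GFP/RFP total-intensity ratio.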
ALDH1A1 inh: qHTS Assay for Inhibitors of Aldehyde Dehydrogenase 1 (ALDH1A1); Purified ALDH1A1, NADH fluorescence, propionaldehyde substrate; actives 7.3% (n = 220,000); AID 1030, 2008; Potency, µM (titrated, usually from 75.3 µM), without a hit: at the highest dose activity, negative = inhibition, usual class: inhibitors; Aldehyde dehydrogenase 1A1 (Homo sapiens), P00352; active means well fitted inhibition curve with a large enough effect, not every such curve was filed as active; inconclusive means small, poorly fitted or top-dose-only effect, or another doubt; inactive means no such curve, though single readings can be large or run the other way;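 further: potency means the concentration at half of the fitted maximal effect; plate controls were no enzyme wells and a reference inhibitor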
Target sequence (P00352 whole entry, looked up): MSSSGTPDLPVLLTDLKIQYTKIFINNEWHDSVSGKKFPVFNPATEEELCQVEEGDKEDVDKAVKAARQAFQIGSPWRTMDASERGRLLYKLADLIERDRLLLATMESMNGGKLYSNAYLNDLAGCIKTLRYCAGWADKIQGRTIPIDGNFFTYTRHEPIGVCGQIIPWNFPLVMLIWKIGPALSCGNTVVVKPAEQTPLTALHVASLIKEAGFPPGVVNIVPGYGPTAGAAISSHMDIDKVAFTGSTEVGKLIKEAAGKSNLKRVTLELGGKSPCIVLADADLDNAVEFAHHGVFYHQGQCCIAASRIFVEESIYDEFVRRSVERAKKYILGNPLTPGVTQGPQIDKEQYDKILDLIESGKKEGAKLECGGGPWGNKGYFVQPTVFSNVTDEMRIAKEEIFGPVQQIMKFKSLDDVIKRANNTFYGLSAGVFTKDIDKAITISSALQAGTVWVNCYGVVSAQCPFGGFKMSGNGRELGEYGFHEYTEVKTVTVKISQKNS
G9a block: qHTS Assay for Inhibitors of Histone Lysine Methyltransferase G9a. Histone-lysine N-methyltransferase EHMT2 (Homo sapiens), Q96KQ7. G9a H3K9 monomethylation, AlphaScreen, 2 h. Potency, µM (doses to about 102 µM), for inactives: at the highest dose activity, negative = inhibition, most hits filed as inhibitors. actives 8.8% (n = 350,000); further: potency means the concentration at half of the fitted maximal effect; on the % scale 0 is the no-effect control and ±100 the full control effect; nearly all actives have a fitted effect of over 75% in size
Target sequence (Q96KQ7 913-1193 limits assumed): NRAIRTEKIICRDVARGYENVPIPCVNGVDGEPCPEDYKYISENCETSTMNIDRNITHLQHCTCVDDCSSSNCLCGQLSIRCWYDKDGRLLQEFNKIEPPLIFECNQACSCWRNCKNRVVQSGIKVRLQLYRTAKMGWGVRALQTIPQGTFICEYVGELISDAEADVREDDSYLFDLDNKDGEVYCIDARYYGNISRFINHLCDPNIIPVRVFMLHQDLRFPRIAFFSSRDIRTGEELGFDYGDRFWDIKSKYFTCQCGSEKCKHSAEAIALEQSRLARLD
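Step 1: enzyme (final 20 nM) with compound, 15 min RT. Step 2: substrate peptide 500 nM and SAM 20 uM, 2 h RT. Step 3: anti-H3K9me1 antibody and AlphaScreen beads, 10 min, then plate read.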
Sfp PPTase inh: qHTS Assay for Inhibitors of Bacillus subtilis Sfp phosphopantetheinyl transferase (PPTase) | 4'-phosphopantetheinyl transferase ffp (Bacillus subtilis), Q9F4F7 | Biochemical Sfp PPTase activity, qHTS | Potency, µM, inactives show largest response in the series, negative = inhibition, hits mostly inhibitors | actives 3.5% (n = 310,000) | AID 1490, 2009;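 further: the enzyme is Sfp with the accession as filed and its product quenches rhodamine fluorescence; potency means the concentration at half of the fitted maximal effect; 0% = enzyme reaction without inhibitor and -100% = no enzyme wells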
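After 15 min at room temperature with compound, 15 nM Sfp received 5 uM rhodamine-CoA plus 12.5 uM BHQ-2-ybbR (50 mM Hepes pH 7.6, 10 mM MgCl2). Rate came from the fluorescence difference over 30 min, ex 525/em 598 nm.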
Active calls of the source: *; ? = inconclusive; . = no result shown; ! = not confirmed by another sample; [ ] = dose if it differs, or a comment. Compounds with a hit are over-represented: about 13% of the library has one in this group of screens. Unless noted, the call rests on the fitted dose curve; in most records, active means well fitted curve in the direction sought with a large enough effect; inconclusive means small, poorly fitted or top-dose-only effect, or another doubt; inactive means no such curve, though single readings can be large; an effect the other way counts as inactive or inconclusive.

SMILES	miR-21 act	KDM4E inh	LMNA splice mod	ALDH1A1 inh	G9a block	Sfp PPTase inh
CC1CCCCC1NC(=O)CSc1nnc(COc2ccc(Cl)cc2)o1 (stereo unspecified)	-4%	.	.	.	2%	21%
Cc1ccc(C)c(Oc2cc(NN3CCCCC3)c([N+](=O)[O-])cc2[N+](=O)[O-])c1	-1%	.	.	.	7.9µM*	4%
COC(=O)CN1C(=O)C2(C(C#N)=C(N)Oc3c2c(C)nn3-c2ccccc2)c2ccccc21 (stereo unspecified)	-9%	-18%	-9%	0.14µM*	?	4%
Cc1nc2sc(C(c3ccco3)N3CC(C)OC(C)C3)c(O)n2n1 (stereo unspecified)	6%	-26%	5%	?	25µM*	25µM*
C=CCNC(=S)N1CCN(Cc2ccc3c(c2)OCO3)CC1	1%	.	.	.	-6%[0.501 µM]	18µM*
CSc1ccccc1OCc1cc(C(=O)N(C)CC2COCCO2)no1 (stereo unspecified)	-39%	.	.	.	1%	5%
COc1ccc([C@@H]2Sc3ccccc3N(CCN(C)C)C(=O)[C@@H]2OC(C)=O)cc1	2%	-5%	?	-1%	3.2µM*!	-11%
COc1ccc(CN(C)C(=O)Cn2ccc(NC(=O)OCc3ccccc3)nc2=O)cc1OC	.	.	.	.	9%[2.33 µM]	.
CCOc1cc(CNCc2ccc3c(c2)OCO3)ccc1OC	-11%	.	.	.	9%[59 µM]	23%
COc1ccc(C)cc1NC(=O)c1cc2c(=O)n3cccc(C)c3nc2s1	4%	.	.	.	1%[59 µM]	.
CC(=O)Nc1ccc(S(=O)(=O)Nc2nc(C)nc3sc4c(c23)CCC4)cc1	-9%	-22%	.	.	-31%[12.7 µM]	37%
Cc1ccc(S(=O)(=O)N(C)/N=C2/C(=O)N(CC(=O)O)c3ccccc32)cc1	3%	.	.	.	14µM*	-12%
N#C/C(=C(/O)CN1CCCC1)c1nc(-c2ccccc2)cs1	-48%	5%	.	-3%	.	32µM*
O=C(NCC(c1cccnc1)N1CCc2ccccc21)c1ccc(F)cc1 (stereo unspecified)	1%	.	?	.	-2%[59 µM]	.
CCOC(=O)CCc1c(C)n[nH]c1C	-2%	-10%	.	0%	-28%	13%
COc1ccc(C2=C/C(=C\c3cccc(OC(C)=O)c3)C(=O)O2)cc1	-6%	12%	-13%	25µM*	-7%[59 µM]	-77%
CC(OC(=O)/C=C/c1ccco1)C(=O)Nc1cccc([N+](=O)[O-])c1 (stereo unspecified)	26%	-3%	-15%	?	?	?
Cn1c(=O)c2[nH]c(/N=N\N3CCN(CCO)CC3)nc2n(C)c1=O	.	.	.	2%[13.5 µM]	.	.
O=C(Nc1ccc(N2CCOCC2)cc1)C1CCCCC1	-43%	4%	1%	23%	-29%[59 µM]	14%
Nc1ncnc2nc(SCc3ccccc3)[nH]c12	-24%	2%	?	2%	7%	7%
CC12CCC(C1)C(C)(C)C2=O (stereo unspecified)	.	.	?	.	20%[59 µM]	19%
Cc1cccc(C(=O)N=c2sccn2C)c1[N+](=O)[O-]	-65%	.	.	.	?	20%
Cc1cccc(NC(=S)NC(NC(=O)c2ccco2)C(Cl)(Cl)Cl)c1 (stereo unspecified)	-5%	-1%	-22%	?	14µM*	3%
O=C1NC2(CCCCC2)C(=O)N1/N=C/c1ccccc1Br	-41%	4%	.	4.5µM*	14%	12%
CC(C)N1C(=O)C(O)(c2c[nH]c3ccccc23)c2ccccc21 (stereo unspecified)	23%	.	.	.	-40%[59 µM]	.
SMILES	miR-21 act	KDM4E inh	LMNA splice mod	ALDH1A1 inh	G9a block	Sfp PPTase inh
O=C(CC1C(=O)NCCN1CC1CCCCC1)NCc1cc(F)ccc1F (stereo unspecified)	0%	6%	.	?	.	-3%
Cc1nn(-c2ccccc2)c(C)c1/C=N/n1c(-c2ccc(C(C)(C)C)cc2)n[nH]c1=S	-3%	2%	?	-8%	29%[0.501 µM]	-17%
COc1cc(/C=N/Nc2nc3ccccc3[nH]c2=O)ccc1O	-18%	-7%	24%[9.22 µM]	6%	5%	0%
Nc1cccc2c(=O)c3ccccc3[nH]c12	4%	.	.	.	10%[59 µM]	-5%
Cc1ccccc1CNCc1cccnc1	-5%	6%	-12%	3%	0%[59 µM]	15%
OC1CCN(Cc2cccc(Oc3ccccc3)c2)CC1	-13%	0%	0%	6%	-1%[59 µM]	9%
CCc1cc2c(nc1CC)CCN(CC/C(C)=N/O[C@@H](C)c1cn([C@H](CO)Cc3ccccc3)nn1)C2	.	.	.	-1%[13.5 µM]	.	-1%
CC(NC(=O)CSC(=S)N(C)C)C12CC3CC(CC(C3)C1)C2 (stereo unspecified)	-9%	-3%	-13%	13µM*	6%	-1%
Cc1ccc2c(c1)nnn2C1CCN(S(=O)(=O)c2ccc(C(=O)N(C)C3CCCCC3)cc2)CC1	0%	4%	1%	?	56µM*	-4%
COc1cc(OC)cc(C(=O)NC(=S)Nc2ccc3oc(=O)ccc3c2)c1	0%	.	.	.	8%	-3%
Cc1ccc(/C=C/S(=O)(=O)NCCC(=O)NCc2ccc(F)cc2)cc1	.	.	.	.	40%[12.7 µM]	.
CN(C)CCCN(C(=O)c1ccc(S(=O)(=O)N2CCc3ccccc3C2)cc1)c1nc2ccc(F)cc2s1	?	.	.	.	40µM*	45µM*
CCn1cc(/C=C(\NC(=O)c2ccc(OC)c(OC)c2)C(=O)NCCCN2CCOCC2)c2ccccc21	1%	.	.	.	.	-5%
CCCCC[n+]1ccn(C2=C([O-])c3ccccc3C(=O)/C2=N\S(=O)(=O)c2ccccc2)c1	1%	-15%	3%	5µM*	5%[0.0925 µM]	-2%
O=C(c1noc2c1CCCC2)N1CCc2c([nH]c3ccccc23)C1c1ccccn1 (stereo unspecified)	-13%	-5%	.	-3%	50µM*	12%
COCCN(C(=O)CSc1ncccn1)c1c(N)n(Cc2ccccc2)c(=O)[nH]c1=O	.	.	.	.	-9%	.
CN1CCN(C(=O)/C(=C/c2ccc(F)cc2)c2ccsc2)CC1	-9%	3%	-24%[46 µM]	-9%	45µM*	1%
Cc1ccc(C2CC(c3cccs3)=NN2C(=O)c2ccco2)o1 (stereo unspecified)	-2%	?	?	?	35µM*	?
COc1cc(CNCc2ccccc2)cc(Cl)c1OC	-9%	-5%	2%[46 µM]	-5%	?	-1%
CC(C)c1ccc(OCc2ccc(C(=O)O)o2)cc1	-37%	7.9µM*	-16%[46 µM]	.	?	15%
CCOC(=O)c1c(NC(=O)C2=C(C)NC(=S)NC2c2ccc(F)cc2F)sc(C)c1C (stereo unspecified)	11%	?	?	11µM*	-5%[59 µM]	-8%
